Assay results taken from PubChem BioAssay AID504710 (Sanford-Burnham Center for Chemical Genomics, 2011).
Active and inactive are the calls of the source.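 How the source made its calls: active means inhibition reaching about 16% in any single replicate (limit read from the data); inactive means the rest.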

What follows are molecules tested against Hexokinase HKDC1 (Homo sapiens) (UniProt Q2TB90) (assay: HKDC1 hexokinase inhibitors, confirmation, biochemical, single concentration (AID 504710)). Details: recombinant HKDC1, G6PDH/diaphorase/resazurin fluorescence; at 20 µM; stronger effect = higher value.
Sequence of Hexokinase HKDC1 (Homo sapiens) (Q2TB90 whole entry, looked up): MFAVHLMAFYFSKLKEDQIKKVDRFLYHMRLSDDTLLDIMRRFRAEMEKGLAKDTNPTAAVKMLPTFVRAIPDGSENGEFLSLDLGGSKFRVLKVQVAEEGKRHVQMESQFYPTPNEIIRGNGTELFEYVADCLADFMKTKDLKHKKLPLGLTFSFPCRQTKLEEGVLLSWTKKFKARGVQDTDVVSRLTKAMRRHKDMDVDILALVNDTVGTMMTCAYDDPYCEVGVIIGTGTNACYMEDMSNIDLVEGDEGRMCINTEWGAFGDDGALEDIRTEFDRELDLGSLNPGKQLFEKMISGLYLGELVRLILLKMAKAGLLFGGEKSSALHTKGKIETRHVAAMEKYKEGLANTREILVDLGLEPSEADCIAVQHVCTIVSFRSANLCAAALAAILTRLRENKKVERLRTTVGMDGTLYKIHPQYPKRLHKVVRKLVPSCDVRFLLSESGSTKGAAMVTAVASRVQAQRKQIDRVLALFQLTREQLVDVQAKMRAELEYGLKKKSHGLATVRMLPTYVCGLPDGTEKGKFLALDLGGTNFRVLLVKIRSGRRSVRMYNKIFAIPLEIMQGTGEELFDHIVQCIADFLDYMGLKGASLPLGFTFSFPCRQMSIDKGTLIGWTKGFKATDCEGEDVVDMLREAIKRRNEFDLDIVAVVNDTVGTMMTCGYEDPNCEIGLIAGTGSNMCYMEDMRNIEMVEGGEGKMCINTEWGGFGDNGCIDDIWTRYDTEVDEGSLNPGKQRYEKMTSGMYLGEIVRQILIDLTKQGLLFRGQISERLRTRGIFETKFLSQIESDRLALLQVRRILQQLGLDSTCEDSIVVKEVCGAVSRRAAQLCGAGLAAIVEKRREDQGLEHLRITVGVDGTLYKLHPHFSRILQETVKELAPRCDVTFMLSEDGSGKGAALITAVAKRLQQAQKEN

Compound	inhibition
CCc1ccc2c(c1)C(NC(C)=O)C(=O)N2CCN1CCOCC1 (configuration not stated)	57.2% (active)
COC(=O)c1cc(C)nc2c1C(=O)C(=O)C=C2N1CCOCC1	65.8% (active)
O=c1[nH]c2ccccc2n2c(-c3ccccc3)nnc12	58.5% (active)
C=CCn1c(SCC(=O)Nc2sc3c(c2C#N)CCC(C)C3)nc2cc(C(=O)O)ccc2c1=O (configuration not stated)	32.7% (active)
CCc1c(C)c(C#N)c2nc3ccccc3n2c1NC	-43.3% (inactive)
CCCCC(CC)CN=C(N)NC(N)=NCCCCCCN=C(N)NC(N)=NCC(CC)CCCC (configuration not stated)	45.9% (active)
CCOC(=O)CSc1nc2ccc(C)cc2n2cnnc12	63.8% (active)
Cc1cc2nnc(SCC(=O)Nc3cc(S(=O)(=O)N4CCOCC4)ccc3Cl)n2c2ccccc12	37.4% (active)
Cc1oc2c(c1C(=O)c1ccc(Cl)cc1)C(=O)C(=O)c1ccccc1-2	46.1% (active)
CC(=NNC(=S)SCc1ccccc1)c1ccccn1	-28.3% (inactive)
Cc1cc(C)c(S(=O)(=O)/N=C2\C=C(Nc3ccc(C(=O)O)cc3)C(=O)c3ccccc32)c(C)c1	39.5% (active)
CCOC(=O)C1=C(Cc2ccc(OC)cc2)C(=O)c2ccccc2C1=O	55.8% (active)
CCC1=NN2C(=N)/C(=C\c3ccc(OCc4cc(=O)n5nc(CC)sc5n4)c(OC)c3)C(=O)N=C2S1	22.8% (active)
Cc1ccc(S(=O)(=O)/N=C2/C=C(Sc3ncn[nH]3)C(=O)c3ccccc32)cc1	63.3% (active)
CC(=NNC(=S)Nc1cccc(C)c1)c1ccccn1	-60.1% (inactive)
CC(=O)Nc1ccc(C2=NNC(=Nc3ccc(S(=O)(=O)N4CCOCC4)cc3)SC2)cc1	-234% (inactive)
O=C(O)CSc1cc(NS(=O)(=O)c2cccc([N+](=O)[O-])c2)c2ccccc2c1O	47.9% (active)
O=C1C(Cl)=C(N2CCCCC2)C(=O)C(Cl)=C1c1cnc(N2CCCCC2)s1	49.4% (active)
O=C(CSc1nnc(CCCN2C(=O)c3cccc4cccc(c34)C2=O)n1-c1ccccc1)N1CCN(CCO)CC1	47.6% (active)

Compound	inhibition
COC1=CC(=O)C=C(OC)C1=O	75.2% (active)
Cc1ccccc1NC1=C/C(=N\S(=O)(=O)c2ccc(C(=O)O)cc2)c2ccccc2C1=O	71.3% (active)
Cc1cc(C(F)F)n2ncc(C(=O)NCCc3ccc(Cl)cc3)c2n1	36.2% (active)
C=CCn1nc([N+](=O)[O-])nc1Sc1cccc2cccnc12	-52.4% (inactive)
Cc1ccc(N=Nc2ccc(O)c3ncccc23)cc1C	-40.4% (inactive)
O=C1C=CC(=O)c2c(O)c(CO)c(CO)c(O)c21	39.3% (active)
O=S(=O)(O)c1ccc(O)c2cc(Nc3ccccc3)ccc12	44.1% (active)
COC1=CC(=O)C(OC)=C(OC)C1=O	71.9% (active)
O=C(O)c1cc(O)c2c(c1)[C@@H]([C@H]1c3cc(C(=O)O)cc(O)c3C(=O)c3c(O[C@@H]4O[C@H](CO)[C@@H](O)[C@H](O)[C@H]4O)cccc31)c1cccc(O[C@@H]3O[C@H](CO)[C@@H](O)[C@H](O)[C@H]3O)c1C2=O	34.1% (active)
Cc1ccc(N=c2ssnc2Cl)cc1	-43.7% (inactive)
O=C(NC1=C(NC2CCS(=O)(=O)C2)C(=O)c2ccccc2C1=O)c1ccccc1 (configuration not stated)	68.9% (active)
S=C(NN=C(c1ccccc1)c1ccccn1)N(Cc1ccccn1)Cc1ccccn1	-59.4% (inactive)
O=[N+]([O-])c1ccc(Sc2nc3ccccc3o2)c([N+](=O)[O-])c1	30.4% (active)
COc1ccc(C2=NNC(=Nc3cc(S(=O)(=O)N(C)C)ccc3C)SC2)c(OC)c1	-120% (inactive)
CC(=O)NC1C(=O)N(CCN2CCOCC2)c2ccc(Cl)cc21 (configuration not stated)	60.6% (active)
O=C(O)c1cc(O)c2c(c1)[C@H]([C@H]1c3cc(C(=O)O)cc(O)c3C(=O)c3c(O[C@@H]4O[C@H](CO)[C@@H](O)[C@H](O)[C@H]4O)cccc31)c1cccc(OC3O[C@H](CO)[C@@H](O)[C@H](O)[C@H]3O)c1C2=O (some centres not stated)	52.1% (active)
CCOC(=O)C1=C(c2ccc(OC)cc2)C(=O)c2ccccc2C1=O	75% (active)
Cc1nc2c(c(=O)c3ccccc3n2C)c(=O)n1-c1ccccc1	56% (active)
